The results in this text go back to PubChem BioAssay (NCATS).

Results filed as inconclusive are left out. Values without a mark were called inactive. Calls follow the shape of the full dose curve.
% is scaled to controls: 0 for no effect and ±100 for the full control effect.

Nucleoprotein (Lymphocytic choriomeningitis virus (strain Armstrong)), sequence (P09992 whole entry, looked up): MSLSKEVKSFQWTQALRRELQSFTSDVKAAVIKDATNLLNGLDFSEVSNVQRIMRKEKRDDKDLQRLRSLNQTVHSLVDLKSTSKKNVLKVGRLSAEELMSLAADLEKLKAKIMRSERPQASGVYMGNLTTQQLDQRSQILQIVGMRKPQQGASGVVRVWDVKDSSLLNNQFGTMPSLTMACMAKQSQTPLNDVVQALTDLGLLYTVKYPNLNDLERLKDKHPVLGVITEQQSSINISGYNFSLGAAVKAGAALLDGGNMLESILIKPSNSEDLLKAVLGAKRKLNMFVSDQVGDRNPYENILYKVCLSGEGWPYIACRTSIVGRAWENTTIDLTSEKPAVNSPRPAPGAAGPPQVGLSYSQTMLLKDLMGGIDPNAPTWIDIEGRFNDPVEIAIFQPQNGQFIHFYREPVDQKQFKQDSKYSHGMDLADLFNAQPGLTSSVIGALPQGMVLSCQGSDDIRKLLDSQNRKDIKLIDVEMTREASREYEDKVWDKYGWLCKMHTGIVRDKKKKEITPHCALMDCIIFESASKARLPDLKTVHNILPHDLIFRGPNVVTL

The test concerns the target Nucleoprotein (Lymphocytic choriomeningitis virus (strain Armstrong)) (UniProt P09992). In words: qHTS for Inhibitors of the Functional Ribonucleoprotein Complex (vRNP) of Lymphocytic Choriomeningitis Arenaviruses (LCMV): LCMV Primary Screen - GLuc reporter signal (AID 1347086). Also: nearly all actives have a fitted effect of over 70% in size. As to conditions: LCMV minigenome vRNP cell assay, Gaussia luciferase reporter; series mostly up to 57.5 µM; activity change, negative = inhibition: at the top concentration. Background: qHTS replaces the single test concentration by a dilution series.
As for `C#CCCCCCCCCCCCc1ccco1`, the “activity change, negative = inhibition” value was 4.76%.

As for `CC/C=C\CCOC(=O)CC`, the “activity change, negative = inhibition” value was -5.11%.

`CCCCOC(=O)C(C)OC(=O)CCC` (stereo not drawn): the “activity change, negative = inhibition” value is 11.4% [at 115 µM].

`O=C(O)CCC[C@H](O)\C=C/C=C/C=C/[C@H](O)C/C=C\CCCCCO`: the activity change, negative = inhibition was -1.08% [at 0.757 µM].

With `COc1cc(C(=O)O)cc(OC)c1OC`, the “activity change, negative = inhibition” value is 16.8%.

For `CC1=CC(=O)O[C@@H]1[C@@]1(C)C[C@H]2OC(=O)C[C@H]3[C@@H](C)C(=O)C(O)=C1[C@@]23CO`, the “activity change, negative = inhibition” value was 5.9%.

As for `CCCCN(CCCC)CC(O)c1cc(Cl)cc2c1-c1ccc(Cl)cc1C2=Cc1ccc(Cl)cc1` (stereo not drawn), the “activity change, negative = inhibition” value was 0.87%.

For the compound `CCCCCC(=O)OCC`, the “activity change, negative = inhibition” value is -1.89% [at 115 µM].

Take `O=c1c(-c2ccc(O)cc2)coc2cc(OC3OC(CO)C(O)C(O)C3O)ccc12` (stereo not drawn): the “activity change, negative = inhibition” value is 22.2%.

In the case of `C=C1[C@@H](OC(C)=O)CC[C@]2(C)[C@@H]1C[C@@H]1C[C@H](OC(C)=O)C(C)=C([C@@H](OC(C)=O)[C@@H]2OC(C)=O)C1(C)C`, the “activity change, negative = inhibition” value is 3.69%.

Consider `CS(C)(=O)=O`, for which the “activity change, negative = inhibition” value is 1.08%.

For the compound `Cc1nc(C)c(C)nc1C`, the “activity change, negative = inhibition” value is 21.6% [at 115 µM].

For the compound `CCCCCc1ccco1`, the “activity change, negative = inhibition” value is -6.79%.

For the compound `O=c1c(O)c(-c2ccccc2O)oc2cc(O)cc(O)c12`, the “activity change, negative = inhibition” value was 3.35%.

Take `CC1=C[C@H](O)CC(C)(C)[C@H]1/C=C/C(C)=C/C=C/C(C)=C/C=C/C=C(C)/C=C/C=C(C)/C=C/C1=C(C)C[C@@H](O)CC1(C)C`: the “activity change, negative = inhibition” value was -5.05%.

Turning to `C=CC(O)CCCCC` (stereo not drawn), the “activity change, negative = inhibition” value was -0.341% [at 115 µM].

`CC(O)[C@H]1CC[C@H]2[C@@H]3CC[C@H]4C[C@@H](O)CC[C@]4(C)[C@H]3C(=O)C[C@]12C` (stereo partly drawn): the “activity change, negative = inhibition” value was 15.6%.

As for `COc1cc2cc(Oc3ccc4ccc(=O)oc4c3)c(=O)oc2cc1OC(C)=O`, the “activity change, negative = inhibition” value is 7.49%.
